Records with an inconclusive call do not appear. Calls of active or inactive are those of the source. Rule for the calls: active = hit-call score of the fitted dose curve at least 0.9, where 1 is the maximum; inconclusive = response in the unintended direction; inactive = score below 0.9.
Target: human RAR-related Orphan Receptor beta (RORb), RORB (gene 6096) (UniProt Q92753)
Test: ATG_RORb_TRANS: Attagene TRANS-FACTORIAL HepG2 Assay for human RAR-related Orphan Receptor beta (RORb) (AID 2283010)
Method: ATG_TRANS is a cell-based, multiplexed-readout assay that uses HepG2, a human liver cell line, with measurements taken at 24 hours after chemical dosing in a 24-well plate.ATG_RORb_TRANS is one of 30 assay component(s) measured or calculated from the ATG_TRANS assay. It is designed to make measurements of mRNA induction, a form of inducible reporter, as detected with fluorescence intensity signals by Reverse transcription polymerase chain reaction (RT-PCR) and Capillary electrophoresis technology.Data from the assay component ATG_RORb_TRANS was analyzed into 1 assay endpoint. This assay endpoint, ATG_RORb_TRANS, was analyzed in the positive analysis fitting direction relative to DMSO as the negative control and baseline of activity. Using a type of inducible reporter, measures of mRNA for gain-of-signal activity can be used to understand the reporter gene at the transcription factor-level as they relate to the gene RORB. Furthermore, this assay endpoint can be referred to as a primary readout, because this assay has produced multiple assay endpoints where this one serves a reporter gene function. To generalize the intended target to other relatable targets, this assay endpoint is annotated to the nuclear receptor intended target family, where the subfamily is orphan.
Human liver HepG2 cells are transiently transfected with multiple reporter transcription units (MRTUs) in 6-well plates using FuGene 6 reagent (Roche; 3 ml FuGene/1 mg DNA). The MRTU constructs are regulated by a cis-regulating element (promoter). […] A major difference between the CIS and TRANS system is that in CIS activities of endogenous TFs are measured, whereas the TRANS assay evaluates changes in activities of exogenous, chimeric NR-Gal4 proteins. […] At the end of 24 hour incubation, total RNA was isolated using TriZol reagent (Invitrogen). The isolated RNA is then reverse-transcribed using oligo(dT) primer and Mo-MLV reverse transcriptase (Invitrogen) with DNAse I (Ambion) treatment for 30 min. The one-tenth of the produced cDNA was amplified by PCR using Taq DNA polymerase (Invitrogen) and two reporter sequence-specific primers. The PCR products were fluorescently labeled by primer extension with 6-arboxyfluorescein (6-FAM) 5'-labeled reporter sequence-specific primer (2 min at 95 C, 20 s at 68 C and 10 min at 72 C) and these products were digested with 5U of HpaI (New England Biolabs) for 2h at 37 C. The fragments were purified using Qiaquick PCR columns (Qiagen), analyzed on an ABI 3130xL genetic analyzer (Applied Biosystems) with peak positions identified by using a set of X-rhodamine (ROX)-labeled MapMarker1000 molecular weight standards (BioVentures). The raw capillary electrophoresis data was processed using Attagraph software (Attagene).

Chain of human RAR-related Orphan Receptor beta (RORb), RORB (gene 6096) (Q92753 whole entry, looked up): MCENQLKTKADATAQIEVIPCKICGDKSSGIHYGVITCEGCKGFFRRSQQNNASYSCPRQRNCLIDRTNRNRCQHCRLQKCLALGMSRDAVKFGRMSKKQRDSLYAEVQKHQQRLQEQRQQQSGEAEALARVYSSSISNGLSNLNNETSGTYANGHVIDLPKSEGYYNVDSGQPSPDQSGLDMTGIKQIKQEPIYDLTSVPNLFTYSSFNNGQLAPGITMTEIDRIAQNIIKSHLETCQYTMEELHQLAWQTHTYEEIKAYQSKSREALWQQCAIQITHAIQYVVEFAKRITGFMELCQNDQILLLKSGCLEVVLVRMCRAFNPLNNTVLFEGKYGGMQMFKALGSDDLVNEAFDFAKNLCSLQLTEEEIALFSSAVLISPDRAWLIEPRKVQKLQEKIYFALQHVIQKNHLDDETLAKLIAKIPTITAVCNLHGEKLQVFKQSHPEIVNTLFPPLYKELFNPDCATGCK

Structure (SMILES) | outcome
CCOP(=S)(S)OCC | inactive
Cc1cccc(N)c1 | inactive
CCOC(=O)c1ccccc1N | inactive
CO/N=C(/C(=O)OC)c1ccccc1COc1ccccc1C | inactive
Nc1ccc(Sc2ccc(N)cc2)cc1 | inactive
CC(C)(C)OOC(C)(C)C | inactive
CC(C)CBr | inactive
N#Cc1c(-c2ccc(Cl)cc2)[nH]c(C(F)(F)F)c1Br | inactive
ClC(Cl)=C(c1ccc(Cl)cc1)c1ccccc1Cl | inactive
O=c1ssc(Cl)c1Cl | inactive
CSC(C)(C)C=NO | inactive
CC(O)C(F)(F)C(F)(F)F (configuration not stated) | inactive
Cn1[nH]nnc1=S | inactive
O=[N+]([O-])c1ccc(Cl)c(Cl)c1 | inactive
Nc1cc2c3c(c1)C(c1ccccc1)=N[C@@H](NC(=O)c1cccnc1)C(=O)N3CC2 | inactive
NNC(N)=S | inactive
C=C(C)C(=O)OCC1CO1 (configuration not stated) | inactive
CC(Cl)CN(C)C (configuration not stated) | inactive
N#C/C=C/c1ccccc1 | inactive

Structure (SMILES) | outcome
O=C(O)C=CC(F)(C(F)(F)F)C(F)(F)F | inactive
O=C(O)C(F)(F)C(F)(F)C(=O)O | inactive
N#Cc1ccc(O)cc1 | inactive
CCCCCCCc1ccc(O)cc1 | inactive
Nc1ccc2ccccc2c1 | inactive
COC(=O)C(F)(F)C(F)(F)OC(F)(C(F)(F)F)C(F)(F)OC(F)=C(F)F (configuration not stated) | inactive
O=C(O)C(F)(OC(F)(F)C(F)(F)C(F)(F)F)C(F)(F)F (configuration not stated) | inactive
CN(C)C(=O)Cl | inactive
O=C(O)C1C(C(=O)O)C2(Cl)C(Cl)=C(Cl)C1(Cl)C2(Cl)Cl (configuration not stated) | inactive
CC(C)(C)c1ccc(O)cc1 | inactive
O=C(O)CF | inactive
ClC(Cl)c1ccccc1 | inactive
CCC(C)(C)c1ccc(O)cc1 | inactive
Cc1ccc(N)cc1N | inactive
OCC(F)(F)OC(F)(F)C(F)(F)OC(F)(F)C(F)(F)OC(F)(F)F | inactive
Cc1ccc(C(=O)Cl)cc1 | inactive
O=S(=O)(F)C(F)(F)C(F)(F)C(F)(F)C(F)(F)C(F)(F)C(F)(F)C(F)(F)C(F)(F)F | inactive
C/C(=N\NC(=O)Nc1cc(F)cc(F)c1)c1ncccc1C(=O)O | inactive

— PubChem BioAssay (EPA / NIEHS)
